The text below walks through data of ChEMBL document CHEMBL1961873, “Compounds: GSK PKIS; Assays: Nanosyn kinase panel” (2012).

Assay [1] has as its target T1, Inhibitor of nuclear factor kappa-B kinase subunit epsilon (Homo sapiens) (UniProt Q14164).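 Also: reported values are averaged percent inhibition figures against human IKKε.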
T1 sequence (whole entry): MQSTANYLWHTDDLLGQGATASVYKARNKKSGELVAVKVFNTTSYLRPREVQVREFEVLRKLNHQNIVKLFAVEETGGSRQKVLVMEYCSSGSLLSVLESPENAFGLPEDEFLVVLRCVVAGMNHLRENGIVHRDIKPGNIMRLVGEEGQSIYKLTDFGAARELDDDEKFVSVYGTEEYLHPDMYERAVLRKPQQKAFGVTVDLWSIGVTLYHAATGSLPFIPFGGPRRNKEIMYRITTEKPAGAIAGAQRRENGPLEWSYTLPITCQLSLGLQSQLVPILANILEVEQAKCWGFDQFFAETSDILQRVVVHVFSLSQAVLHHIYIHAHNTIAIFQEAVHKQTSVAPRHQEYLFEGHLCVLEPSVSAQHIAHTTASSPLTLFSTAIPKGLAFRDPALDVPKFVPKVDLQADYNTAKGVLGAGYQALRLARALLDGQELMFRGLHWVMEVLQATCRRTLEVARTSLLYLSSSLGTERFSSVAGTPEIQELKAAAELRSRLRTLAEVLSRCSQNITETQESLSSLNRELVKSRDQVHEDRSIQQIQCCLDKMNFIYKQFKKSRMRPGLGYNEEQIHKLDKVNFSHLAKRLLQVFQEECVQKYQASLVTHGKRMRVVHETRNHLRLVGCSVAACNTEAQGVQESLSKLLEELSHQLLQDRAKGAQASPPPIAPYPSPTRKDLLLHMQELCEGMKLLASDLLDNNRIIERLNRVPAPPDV
The following applies: at 1 µM.

The target of assay [2] is T2, Serine/threonine-protein kinase Nek1 (Homo sapiens) (UniProt Q96PY6).
T2 sequence (whole entry): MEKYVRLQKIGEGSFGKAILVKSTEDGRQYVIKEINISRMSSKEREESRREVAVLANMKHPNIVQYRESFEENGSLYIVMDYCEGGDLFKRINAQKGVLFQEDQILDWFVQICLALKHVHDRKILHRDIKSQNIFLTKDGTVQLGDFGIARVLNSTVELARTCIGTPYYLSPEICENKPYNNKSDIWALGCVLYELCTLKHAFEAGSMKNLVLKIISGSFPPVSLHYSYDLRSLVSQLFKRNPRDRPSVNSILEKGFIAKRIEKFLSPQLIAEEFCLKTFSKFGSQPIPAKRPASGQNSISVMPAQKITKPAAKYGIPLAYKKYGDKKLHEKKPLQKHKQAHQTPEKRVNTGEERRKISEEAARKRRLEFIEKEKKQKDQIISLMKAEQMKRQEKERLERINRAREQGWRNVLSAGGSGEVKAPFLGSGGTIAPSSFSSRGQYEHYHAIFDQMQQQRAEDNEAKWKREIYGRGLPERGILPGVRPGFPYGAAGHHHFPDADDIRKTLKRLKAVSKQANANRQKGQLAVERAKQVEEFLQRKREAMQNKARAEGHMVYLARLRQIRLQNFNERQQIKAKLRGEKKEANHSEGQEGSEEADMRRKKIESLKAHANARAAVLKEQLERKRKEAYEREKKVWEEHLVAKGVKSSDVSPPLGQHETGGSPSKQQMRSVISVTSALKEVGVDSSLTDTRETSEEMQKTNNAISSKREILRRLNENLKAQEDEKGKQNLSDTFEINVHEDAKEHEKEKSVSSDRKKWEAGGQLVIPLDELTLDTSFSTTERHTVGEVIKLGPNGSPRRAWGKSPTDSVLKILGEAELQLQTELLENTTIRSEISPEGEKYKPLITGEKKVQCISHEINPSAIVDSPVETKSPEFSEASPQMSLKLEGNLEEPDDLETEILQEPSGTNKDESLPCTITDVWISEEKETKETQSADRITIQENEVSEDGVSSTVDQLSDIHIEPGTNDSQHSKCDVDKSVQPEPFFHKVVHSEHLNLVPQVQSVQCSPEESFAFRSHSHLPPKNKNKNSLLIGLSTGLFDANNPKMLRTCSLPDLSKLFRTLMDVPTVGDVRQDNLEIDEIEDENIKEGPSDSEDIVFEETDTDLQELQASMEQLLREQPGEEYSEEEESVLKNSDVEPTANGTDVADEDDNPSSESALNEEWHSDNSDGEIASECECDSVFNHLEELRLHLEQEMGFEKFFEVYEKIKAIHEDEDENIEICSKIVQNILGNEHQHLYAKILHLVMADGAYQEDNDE
The note with it: at 0.1 µM.

In assay [3] the target is T2, Serine/threonine-protein kinase Nek1 (Homo sapiens). The note with it: at 1 µM.
For assay [4], the target named is T3, Serine/threonine-protein kinase Nek2 (Homo sapiens) (UniProt P51955).
T3 sequence (whole entry): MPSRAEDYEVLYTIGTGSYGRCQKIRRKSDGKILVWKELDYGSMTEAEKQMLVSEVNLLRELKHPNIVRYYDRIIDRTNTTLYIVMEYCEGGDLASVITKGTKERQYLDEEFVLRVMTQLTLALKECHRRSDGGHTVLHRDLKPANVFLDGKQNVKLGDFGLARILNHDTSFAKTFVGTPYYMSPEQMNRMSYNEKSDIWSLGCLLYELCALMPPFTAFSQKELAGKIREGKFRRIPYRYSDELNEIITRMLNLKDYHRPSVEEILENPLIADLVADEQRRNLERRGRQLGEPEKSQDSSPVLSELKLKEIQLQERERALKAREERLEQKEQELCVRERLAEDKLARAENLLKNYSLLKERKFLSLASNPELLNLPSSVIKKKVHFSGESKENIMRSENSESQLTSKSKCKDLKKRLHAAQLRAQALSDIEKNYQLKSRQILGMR
The following applies: at 0.1 µM.

The target in assay [5] is T3, Serine/threonine-protein kinase Nek2 (Homo sapiens). The note with it: at 1 µM.
Assay [6] deals with Serine/threonine-protein kinase Nek6 (Homo sapiens) (UniProt Q9HC98). The following applies: at 0.1 µM.
Assay [7] has the same target. The following applies: at 1 µM.
Assay [8] has as its target Serine/threonine-protein kinase Nek7 (Homo sapiens) (UniProt Q8TDX7). The note with it: at 0.1 µM.
For assay [9] the target is unchanged. The note with it: at 1 µM.
Assay [10] has as its target T4, Serine/threonine-protein kinase Nek9 (Homo sapiens) (UniProt Q8TD19).
T4 sequence (whole entry): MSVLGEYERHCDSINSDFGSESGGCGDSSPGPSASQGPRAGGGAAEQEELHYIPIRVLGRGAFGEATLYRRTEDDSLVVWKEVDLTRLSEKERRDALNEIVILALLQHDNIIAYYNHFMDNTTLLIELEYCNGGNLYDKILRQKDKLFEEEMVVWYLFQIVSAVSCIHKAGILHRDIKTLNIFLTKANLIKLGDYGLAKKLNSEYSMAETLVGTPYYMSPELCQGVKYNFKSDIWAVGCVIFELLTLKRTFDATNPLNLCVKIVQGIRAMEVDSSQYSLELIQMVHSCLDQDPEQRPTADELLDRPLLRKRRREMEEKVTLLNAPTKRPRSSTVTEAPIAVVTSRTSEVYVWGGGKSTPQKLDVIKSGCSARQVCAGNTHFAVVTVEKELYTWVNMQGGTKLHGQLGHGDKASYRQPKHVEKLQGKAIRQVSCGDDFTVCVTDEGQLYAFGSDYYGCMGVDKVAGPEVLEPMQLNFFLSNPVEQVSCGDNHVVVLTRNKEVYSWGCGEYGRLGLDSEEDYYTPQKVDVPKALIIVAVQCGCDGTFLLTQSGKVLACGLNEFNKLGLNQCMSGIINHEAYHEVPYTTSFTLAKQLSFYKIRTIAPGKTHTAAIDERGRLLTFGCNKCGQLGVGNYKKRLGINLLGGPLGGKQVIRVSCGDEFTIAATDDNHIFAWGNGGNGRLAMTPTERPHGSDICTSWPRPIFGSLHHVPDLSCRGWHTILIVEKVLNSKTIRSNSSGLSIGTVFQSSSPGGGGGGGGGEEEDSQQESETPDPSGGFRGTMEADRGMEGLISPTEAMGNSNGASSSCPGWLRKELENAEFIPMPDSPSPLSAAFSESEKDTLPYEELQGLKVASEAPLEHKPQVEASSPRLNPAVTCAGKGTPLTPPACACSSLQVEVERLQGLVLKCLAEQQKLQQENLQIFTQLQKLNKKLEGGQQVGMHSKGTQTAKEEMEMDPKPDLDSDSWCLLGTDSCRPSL
The following applies: at 0.1 µM.

In assay [11] the target is T4, Serine/threonine-protein kinase Nek9 (Homo sapiens). The note with it: at 1 µM.
Assay [12] addresses Serine/threonine-protein kinase PLK1 (Homo sapiens) (UniProt P53350). The note with it: at 0.1 µM.
Assay [13] has the same target. The note with it: at 1 µM.
Assay [14] concerns the target T5, Dual specificity protein kinase TTK (Homo sapiens) (UniProt P33981).
T5 sequence (whole entry): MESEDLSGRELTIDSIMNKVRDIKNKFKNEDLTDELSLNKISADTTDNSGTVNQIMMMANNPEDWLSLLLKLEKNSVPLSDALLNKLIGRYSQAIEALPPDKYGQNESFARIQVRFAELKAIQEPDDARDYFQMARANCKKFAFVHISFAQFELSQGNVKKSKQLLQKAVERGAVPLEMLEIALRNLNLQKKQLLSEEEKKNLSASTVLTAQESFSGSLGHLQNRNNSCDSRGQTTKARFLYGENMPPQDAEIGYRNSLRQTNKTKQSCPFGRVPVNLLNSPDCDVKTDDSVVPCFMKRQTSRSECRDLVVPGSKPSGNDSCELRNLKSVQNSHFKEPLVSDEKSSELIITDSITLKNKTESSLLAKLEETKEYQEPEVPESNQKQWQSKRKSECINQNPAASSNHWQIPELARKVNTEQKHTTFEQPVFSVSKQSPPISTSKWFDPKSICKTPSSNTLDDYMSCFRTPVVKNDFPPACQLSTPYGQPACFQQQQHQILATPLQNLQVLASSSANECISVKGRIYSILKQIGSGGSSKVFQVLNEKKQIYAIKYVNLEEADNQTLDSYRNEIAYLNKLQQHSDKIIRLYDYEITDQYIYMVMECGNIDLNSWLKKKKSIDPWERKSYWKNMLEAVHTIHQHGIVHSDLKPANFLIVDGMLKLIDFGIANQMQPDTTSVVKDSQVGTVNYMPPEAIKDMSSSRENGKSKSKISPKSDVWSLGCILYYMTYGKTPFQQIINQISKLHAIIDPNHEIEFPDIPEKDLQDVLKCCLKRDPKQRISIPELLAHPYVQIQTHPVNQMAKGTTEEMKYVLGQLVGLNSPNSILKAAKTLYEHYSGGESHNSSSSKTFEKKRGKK
The following applies: at 0.1 µM.

Assay [15] concerns T6, Receptor-type tyrosine-protein kinase FLT3 (Homo sapiens), P36888 [D835Y].
T6 sequence (whole entry): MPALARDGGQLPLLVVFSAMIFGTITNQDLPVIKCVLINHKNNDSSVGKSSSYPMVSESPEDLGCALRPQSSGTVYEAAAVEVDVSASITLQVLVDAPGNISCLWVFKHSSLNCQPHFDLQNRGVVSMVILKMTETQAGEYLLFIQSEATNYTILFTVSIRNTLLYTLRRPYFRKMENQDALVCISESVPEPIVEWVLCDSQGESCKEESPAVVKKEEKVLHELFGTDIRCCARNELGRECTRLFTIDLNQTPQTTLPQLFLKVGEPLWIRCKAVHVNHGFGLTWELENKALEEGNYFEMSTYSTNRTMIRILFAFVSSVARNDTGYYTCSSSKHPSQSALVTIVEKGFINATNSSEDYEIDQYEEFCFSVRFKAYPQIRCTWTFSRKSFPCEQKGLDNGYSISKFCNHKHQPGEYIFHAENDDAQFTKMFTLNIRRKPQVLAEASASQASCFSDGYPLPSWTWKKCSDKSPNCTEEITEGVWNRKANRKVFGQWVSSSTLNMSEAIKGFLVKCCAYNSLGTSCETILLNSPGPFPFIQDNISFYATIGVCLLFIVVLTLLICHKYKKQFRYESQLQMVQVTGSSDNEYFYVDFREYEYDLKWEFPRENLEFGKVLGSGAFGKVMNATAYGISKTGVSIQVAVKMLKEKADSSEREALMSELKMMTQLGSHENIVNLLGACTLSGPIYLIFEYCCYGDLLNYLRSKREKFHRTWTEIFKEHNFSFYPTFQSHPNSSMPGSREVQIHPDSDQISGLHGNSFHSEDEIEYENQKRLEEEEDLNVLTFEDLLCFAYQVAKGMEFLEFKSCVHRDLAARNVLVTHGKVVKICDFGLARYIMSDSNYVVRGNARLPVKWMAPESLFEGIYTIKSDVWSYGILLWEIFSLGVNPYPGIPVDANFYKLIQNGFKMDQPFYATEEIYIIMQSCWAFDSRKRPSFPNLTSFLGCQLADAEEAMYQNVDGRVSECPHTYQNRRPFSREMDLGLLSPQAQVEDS
The note with it: at 1 µM.

In assay [16] the target is Vascular endothelial growth factor receptor 3 (Homo sapiens) (UniProt P35916). The note with it: at 0.1 µM.
Assay [17] shares this target. The note with it: at 1 µM.
Assay [18] concerns the target Macrophage colony-stimulating factor 1 receptor (Homo sapiens) (UniProt P07333). The note with it: at 0.1 µM.
For assay [19] the target is unchanged. The following applies: at 1 µM.
The target in assay [20] is Tyrosine-protein kinase Fyn (Homo sapiens) (UniProt P06241). The note with it: at 0.1 µM.
Sequence of Tyrosine-protein kinase Fyn (Homo sapiens) (P06241 2-537 limits assumed): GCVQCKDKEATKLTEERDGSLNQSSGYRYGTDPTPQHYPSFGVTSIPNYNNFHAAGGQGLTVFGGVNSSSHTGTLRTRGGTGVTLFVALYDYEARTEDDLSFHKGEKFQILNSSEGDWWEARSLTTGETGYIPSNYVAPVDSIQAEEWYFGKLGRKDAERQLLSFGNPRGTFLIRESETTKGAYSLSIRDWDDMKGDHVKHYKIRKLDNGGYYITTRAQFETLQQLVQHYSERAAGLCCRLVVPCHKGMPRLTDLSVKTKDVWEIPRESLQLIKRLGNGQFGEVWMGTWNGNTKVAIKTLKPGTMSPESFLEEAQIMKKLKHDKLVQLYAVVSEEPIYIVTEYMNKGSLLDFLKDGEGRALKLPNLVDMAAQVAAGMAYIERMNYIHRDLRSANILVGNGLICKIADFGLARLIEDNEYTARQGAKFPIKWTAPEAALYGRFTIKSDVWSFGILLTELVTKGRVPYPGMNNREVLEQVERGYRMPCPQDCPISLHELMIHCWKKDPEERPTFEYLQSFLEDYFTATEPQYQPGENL

Sequence of Serine/threonine-protein kinase Nek7 (Homo sapiens) (Q8TDX7 whole entry, looked up): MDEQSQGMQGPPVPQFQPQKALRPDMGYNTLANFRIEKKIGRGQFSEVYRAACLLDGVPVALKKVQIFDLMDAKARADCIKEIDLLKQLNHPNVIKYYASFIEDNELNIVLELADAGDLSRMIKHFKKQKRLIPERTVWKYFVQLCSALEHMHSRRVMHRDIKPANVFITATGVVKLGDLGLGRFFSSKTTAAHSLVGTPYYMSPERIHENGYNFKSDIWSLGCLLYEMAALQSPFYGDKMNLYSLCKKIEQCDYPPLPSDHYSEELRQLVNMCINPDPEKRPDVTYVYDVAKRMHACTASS
Sequence of Serine/threonine-protein kinase Nek6 (Homo sapiens) (Q9HC98 whole entry): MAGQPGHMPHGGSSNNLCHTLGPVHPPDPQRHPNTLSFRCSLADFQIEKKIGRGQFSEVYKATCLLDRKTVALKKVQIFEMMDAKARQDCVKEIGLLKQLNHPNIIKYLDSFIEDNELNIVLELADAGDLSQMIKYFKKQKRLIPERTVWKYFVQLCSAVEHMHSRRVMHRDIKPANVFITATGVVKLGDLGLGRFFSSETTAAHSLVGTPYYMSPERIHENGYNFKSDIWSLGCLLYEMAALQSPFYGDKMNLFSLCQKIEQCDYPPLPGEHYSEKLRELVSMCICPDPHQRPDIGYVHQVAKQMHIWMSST
Sequence of Macrophage colony-stimulating factor 1 receptor (Homo sapiens) (P07333 whole entry): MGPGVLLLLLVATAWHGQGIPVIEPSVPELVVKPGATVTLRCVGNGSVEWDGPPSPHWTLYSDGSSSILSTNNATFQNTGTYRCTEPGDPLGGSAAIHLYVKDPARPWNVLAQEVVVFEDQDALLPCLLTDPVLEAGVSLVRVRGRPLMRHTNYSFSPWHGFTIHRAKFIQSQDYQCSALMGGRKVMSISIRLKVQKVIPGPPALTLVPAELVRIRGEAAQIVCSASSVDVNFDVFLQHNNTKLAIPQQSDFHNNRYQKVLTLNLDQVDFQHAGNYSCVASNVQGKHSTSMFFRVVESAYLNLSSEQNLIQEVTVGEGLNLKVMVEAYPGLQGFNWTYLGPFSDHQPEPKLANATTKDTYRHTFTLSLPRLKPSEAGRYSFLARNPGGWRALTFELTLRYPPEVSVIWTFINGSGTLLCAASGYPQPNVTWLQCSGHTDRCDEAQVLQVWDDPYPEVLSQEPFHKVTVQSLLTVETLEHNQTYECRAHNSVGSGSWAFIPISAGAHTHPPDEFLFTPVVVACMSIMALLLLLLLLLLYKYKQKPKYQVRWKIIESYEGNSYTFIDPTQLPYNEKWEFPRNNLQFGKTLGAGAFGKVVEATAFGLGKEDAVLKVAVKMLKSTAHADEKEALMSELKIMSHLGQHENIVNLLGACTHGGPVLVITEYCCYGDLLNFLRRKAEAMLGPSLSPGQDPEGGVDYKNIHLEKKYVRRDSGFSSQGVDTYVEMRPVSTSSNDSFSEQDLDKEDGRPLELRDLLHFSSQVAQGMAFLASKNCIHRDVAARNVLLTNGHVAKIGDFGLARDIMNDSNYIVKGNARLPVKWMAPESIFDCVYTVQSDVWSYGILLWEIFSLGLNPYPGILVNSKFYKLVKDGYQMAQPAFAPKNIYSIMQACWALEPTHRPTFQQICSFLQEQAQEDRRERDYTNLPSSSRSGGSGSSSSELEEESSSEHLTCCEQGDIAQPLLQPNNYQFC
Sequence of Serine/threonine-protein kinase PLK1 (Homo sapiens) (P53350 whole entry): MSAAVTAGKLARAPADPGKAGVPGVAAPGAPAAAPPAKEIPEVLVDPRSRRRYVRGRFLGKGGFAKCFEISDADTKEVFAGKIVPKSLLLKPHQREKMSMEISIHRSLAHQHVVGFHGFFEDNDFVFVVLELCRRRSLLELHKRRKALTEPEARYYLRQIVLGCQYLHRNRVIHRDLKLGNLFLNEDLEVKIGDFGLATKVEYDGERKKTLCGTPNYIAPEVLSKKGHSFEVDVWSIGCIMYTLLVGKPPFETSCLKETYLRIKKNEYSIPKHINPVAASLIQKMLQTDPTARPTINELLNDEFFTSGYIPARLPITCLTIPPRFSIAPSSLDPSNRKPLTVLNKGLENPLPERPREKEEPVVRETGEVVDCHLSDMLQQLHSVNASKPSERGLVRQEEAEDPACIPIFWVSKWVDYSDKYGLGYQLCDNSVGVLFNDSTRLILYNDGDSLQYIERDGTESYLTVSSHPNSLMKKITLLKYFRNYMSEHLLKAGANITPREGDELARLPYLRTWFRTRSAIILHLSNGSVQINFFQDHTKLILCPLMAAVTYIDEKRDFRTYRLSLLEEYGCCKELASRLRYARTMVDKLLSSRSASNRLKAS
Sequence of Vascular endothelial growth factor receptor 3 (Homo sapiens) (P35916 whole entry): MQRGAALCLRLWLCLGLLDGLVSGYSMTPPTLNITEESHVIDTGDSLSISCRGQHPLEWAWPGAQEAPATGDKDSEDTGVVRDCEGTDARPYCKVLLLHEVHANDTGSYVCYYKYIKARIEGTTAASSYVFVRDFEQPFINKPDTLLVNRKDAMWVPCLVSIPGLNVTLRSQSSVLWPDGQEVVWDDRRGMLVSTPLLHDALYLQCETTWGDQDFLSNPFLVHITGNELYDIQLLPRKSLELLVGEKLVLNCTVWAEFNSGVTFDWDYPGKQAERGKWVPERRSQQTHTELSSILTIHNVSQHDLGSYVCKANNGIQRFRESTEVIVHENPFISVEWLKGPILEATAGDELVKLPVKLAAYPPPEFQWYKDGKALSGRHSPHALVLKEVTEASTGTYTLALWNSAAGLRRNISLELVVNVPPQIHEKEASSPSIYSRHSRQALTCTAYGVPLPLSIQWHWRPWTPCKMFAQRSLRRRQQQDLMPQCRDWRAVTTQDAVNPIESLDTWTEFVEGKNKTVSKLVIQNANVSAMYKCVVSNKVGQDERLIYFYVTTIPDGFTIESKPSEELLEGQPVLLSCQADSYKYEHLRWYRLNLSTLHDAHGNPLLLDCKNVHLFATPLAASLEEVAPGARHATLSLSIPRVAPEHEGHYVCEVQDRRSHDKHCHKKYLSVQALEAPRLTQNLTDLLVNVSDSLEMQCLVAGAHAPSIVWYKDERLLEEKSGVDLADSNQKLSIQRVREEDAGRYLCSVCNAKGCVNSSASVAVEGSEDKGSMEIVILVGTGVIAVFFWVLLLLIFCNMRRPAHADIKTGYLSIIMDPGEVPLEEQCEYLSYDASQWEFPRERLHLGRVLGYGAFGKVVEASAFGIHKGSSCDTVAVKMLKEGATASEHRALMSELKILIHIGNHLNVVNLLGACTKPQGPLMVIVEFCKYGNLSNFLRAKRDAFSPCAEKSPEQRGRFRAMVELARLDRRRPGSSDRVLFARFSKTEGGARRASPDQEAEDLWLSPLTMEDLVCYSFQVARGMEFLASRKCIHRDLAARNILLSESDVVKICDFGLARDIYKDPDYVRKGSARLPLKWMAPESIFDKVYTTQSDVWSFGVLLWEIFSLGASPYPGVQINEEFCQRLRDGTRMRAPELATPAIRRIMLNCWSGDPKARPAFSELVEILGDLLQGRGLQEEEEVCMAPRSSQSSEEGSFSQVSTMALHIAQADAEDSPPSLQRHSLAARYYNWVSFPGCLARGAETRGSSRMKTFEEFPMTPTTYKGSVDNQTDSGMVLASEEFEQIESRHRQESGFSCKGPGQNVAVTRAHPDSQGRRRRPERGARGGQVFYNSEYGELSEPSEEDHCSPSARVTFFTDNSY

For the compound `O=C(Nc1n[nH]c2nnc(-c3cccnc3)cc12)C1CC1`, the inhibition (commonly the change of the read-out against control, counted positive when it falls) in [1] was 0.84%; in assay [2] it was 0.17%; in assay [3], 1.72%; in assay [4] it was 0.71%; in assay [5], -2.27%; in [6], -0.09%. The inhibition in assay [7] is -0.1%; in [8], 0.09%; in [9] it was 1.6%; in assay [10], 7.25%; in [11], 1.12%; in assay [12] it was -0.87%. Also, the inhibition in assay [13] is 2.11%; in [14], 1.85%; in assay [15], -1.95%; in assay [16] it was 0.27%; in assay [17], 3.35%; in [18], -1.71%. The inhibition in assay [19] turned out to be 5.46%; in assay [20] it was 1.64%.
